Pf growth 96h: inhibits malaria parasite growth, 96 h | P. falciparum luciferase reporter growth, 96 h | Potency, µM (titrated, usually from 28.7 µM), without a hit: top-dose activity change, negative = inhibition, actives largely listed as inhibitors | hit rate 6.9% among 320,000 | AID 504834; active = well fitted inhibition curve with a large enough effect; inconclusive = small, poorly fitted or top-dose-only effect, or another doubt; inactive = no such curve, though single readings can be large or run the other way; note: potency is the fitted concentration of half-maximal effect; % is set by controls: 0 for no effect and ±100 for the full control effect
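Two-generation exposure (96 h) targets delayed-death phenotype. Reporter parasites carrying integrated firefly luciferase, in red cells at 2% hematocrit and 0.05% parasitemia final, kept at 37 C, 5% CO2; luminescence loss indicates inhibition.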
CHX counter: counter-screen for Shiga toxin inhibitors: cycloheximide protein synthesis inhibition | cell reporter, cycloheximide protein synthesis inhibition counterscreen | max response, % | hit rate 12% among 300,000 | AID 2314; in the data active = max response mostly above about 13%, no sharp cut-off; inactive = mostly below about 14%; note: read at 38.3 µM for the half of the compounds with a filed dose; 0% is about no effect
NS1 function inh: blocks influenza NS1 protein function; hit rate 0.4% among 270,000; Potency, µM (series often up to 46.1 µM), for the others: at the highest dose activity, positive = more growth; note: potency is the fitted concentration of half-maximal effect; actives are rising curves; nearly all actives have a fitted effect of over 50% in size
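Recovery from NS1-induced slow growth read by OD600 in budding yeast switched to galactose assay medium (pH 6.0, -URA) at 1:100 dilution. Compound 23 nl per well; the matching strain lacking NS1 serves as control.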
SARS PLpro yeast: SARS-CoV PLP inhibition in yeast. S. cerevisiae expressing SARS-CoV PLpro, growth rescue. Potency, µM (titrated, usually from 32.9 µM), for the others: top-dose activity, positive = growth rescue, actives largely listed as activators. hit rate 0.19% among 330,000. AID 485353; note: potency is the fitted concentration of half-maximal effect; 0% is about no effect; nearly all actives have a fitted effect of over 55% in size
Pf growth 48h: P. falciparum growth inhibition at 48 hours (one generation). P. falciparum luciferase growth in erythrocytes, 48 h. Potency, µM (highest dose often 28.7 µM), without a hit: at the highest dose activity change, negative = inhibition, actives largely listed as inhibitors. hit rate 5.9% among 310,000; active = well fitted inhibition curve with a large enough effect; inconclusive = small, poorly fitted or top-dose-only effect, or another doubt; inactive = no such curve, though single readings can be large or run the other way; note: potency is the fitted concentration of half-maximal effect; % is set by controls: 0 for no effect and ±100 for the full control effect
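Luciferase-expressing parasites in RBCs, 2% Hct / 0.1% parasitemia final; RPMI 1640 + 0.5% Albumax; 37 C, 5% CO2, one generation; luminescence read-out, lower signal = inhibition.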
Shiga inhibitor: blocks Shiga toxin action in Vero cells; Vero cells, Shiga toxin protein synthesis inhibition reporter; hit rate 9.2% among 290,000; inhibition, % at 38.7 µM; in the data active = inhibition mostly above about 28%, no sharp cut-off; inactive = mostly below about 43%; note: 0% is about no effect
* = called active by the depositor. Rows were chosen to be rich in hits. Some 21% of all compounds tested hit in one or more screens of this group. Unless noted, calls come from the whole dose curve.

For COc1ccccc1C1C2C(=O)N(c3ccccc3)C(=O)C2ON1c1ccccc1 (stereo not given) the results were Pf growth 96h 8.3µM*, CHX counter 3, NS1 function inh 2%, SARS PLpro yeast -6%, Pf growth 48h 1% and Shiga inhibitor -18.
`O=C(c1cnn(-c2ccccc2)c1)c1cc(Br)ccc1O` gave Pf growth 96h -84%, SARS PLpro yeast -1% and Pf growth 48h inconclusive.
Screening Cc1ccc(C)c(SCC(=O)Nc2ccc(S(=O)(=O)Nc3ncccn3)cc2)c1 returned Pf growth 96h 20%, CHX counter -3, NS1 function inh -4%, SARS PLpro yeast 0%, Pf growth 48h -7% and Shiga inhibitor -6.
For O=c1ccc(-c2nc3ccccc3n2Cc2ccc(Cl)cc2)c[nH]1 the results were Pf growth 96h 9.3µM*, CHX counter -12, NS1 function inh -2%, SARS PLpro yeast 3%, Pf growth 48h 5.9µM* and Shiga inhibitor -1.
O=C(Nc1nc(-c2ccccn2)cs1)c1ccc(Br)s1 was read as CHX counter 10, NS1 function inh -161%, SARS PLpro yeast 6%, Pf growth 48h inconclusive and Shiga inhibitor -4.
O=C(NC1CCCC1)C(c1ccccn1)N(Cc1ccc(F)cc1)C(=O)c1csnn1 (stereo not given) was read as Pf growth 96h 25%, CHX counter -4, NS1 function inh -9%, SARS PLpro yeast -1%, Pf growth 48h -25% and Shiga inhibitor -7.
O=C(CCNC(=O)c1ccco1)Nc1nc2ccccc2s1 was read as Pf growth 96h 39%, SARS PLpro yeast -4% and Pf growth 48h 15%.
CCc1ccc(NC(=O)c2ccc3ncsc3c2)cc1 was read as Pf growth 96h inactive, CHX counter 44*, NS1 function inh -62%, SARS PLpro yeast 5%, Pf growth 48h 138% and Shiga inhibitor 68*.
`Cc1cccc2cc(CN(CCCO)C(=O)Nc3cccc(Cl)c3)c(=O)[nH]c12` gave Pf growth 96h 16%, CHX counter -3, NS1 function inh -1%, SARS PLpro yeast 1%, Pf growth 48h inconclusive and Shiga inhibitor 3.
Screening Cc1ccc(-c2noc(-c3ccccc3Br)n2)cc1 returned Pf growth 96h 362%, CHX counter 35*, NS1 function inh -36%, SARS PLpro yeast -2%, Pf growth 48h 311% and Shiga inhibitor 65*.
Screening Nc1nc(SCC(=O)NCCO)nc2sc3c(c12)CCCC3 returned Pf growth 96h 11%, CHX counter 9, SARS PLpro yeast 1%, Pf growth 48h 23% and Shiga inhibitor -2.
`O=C(Nc1cccc(NC(=O)c2ccc3c(c2)OCO3)c1)c1ccccc1` gave Pf growth 96h 67%, CHX counter 24*, SARS PLpro yeast -2%, Pf growth 48h 29% and Shiga inhibitor 48.
Screening O=C1/C(=C/c2ccc(Br)cc2)Oc2cc(O)ccc21 returned Pf growth 96h 13%, CHX counter 29*, NS1 function inh -57%, SARS PLpro yeast -10%, Pf growth 48h 40% and Shiga inhibitor 61*.
For COc1cc(NC(=S)N2CCN(c3ccccn3)CC2)cc(OC)c1 the results were Pf growth 96h inconclusive, CHX counter -1, NS1 function inh -1%, SARS PLpro yeast -28%, Pf growth 48h 5% and Shiga inhibitor -11.
Screening O=C(NCCc1ccccc1)c1ccc(Cn2c(SCc3cccc(F)c3)nc3cccnc32)cc1 returned Pf growth 96h 3.3µM*, SARS PLpro yeast 2% and Pf growth 48h 9.3µM*.
`O=C(N/N=C/c1ccc(Cl)cc1Cl)c1ccncc1` gave Pf growth 96h 35%, CHX counter 24*, NS1 function inh -13%, SARS PLpro yeast -2%, Pf growth 48h 20% and Shiga inhibitor 45*.
O=C(c1cc2ccccc2oc1=O)N(Cc1ccccc1)C1CCS(=O)(=O)C1 (stereo not given) was read as Pf growth 96h 151%, CHX counter 40*, NS1 function inh 2%, SARS PLpro yeast -5%, Pf growth 48h 30% and Shiga inhibitor active.
Screening CC(Sc1nnc(NC2CC2)s1)C(=O)Nc1ccc(N2CCOCC2)cc1 (stereo not given) returned Pf growth 96h 2%, SARS PLpro yeast -1% and Pf growth 48h 5%.
Screening Cc1ccc(S(=O)(=O)NCC2CCC(C(=O)NCc3cccs3)CC2)cc1 (stereo not given) returned Pf growth 96h 10µM*, CHX counter -3, SARS PLpro yeast -4%, Pf growth 48h -1% and Shiga inhibitor -6.
For Cc1cccc(CCN2C(Nc3ccccc3)=NC[C@@H]2CC(C)C)c1 the results were Pf growth 96h inconclusive, SARS PLpro yeast 0% and Pf growth 48h 10µM*.
For COCCn1c(SCC(=O)c2ccc(F)cc2)nnc1C(C)C the results were Pf growth 96h inconclusive, CHX counter 2, NS1 function inh -76%, SARS PLpro yeast 7%, Pf growth 48h 24% and Shiga inhibitor -11.
For CSc1ccccc1OCc1cc(C(=O)N2CCN(c3ncccn3)CC2)no1 the results were Pf growth 96h inconclusive, CHX counter 0, NS1 function inh 9%, SARS PLpro yeast 3%, Pf growth 48h inconclusive and Shiga inhibitor -20.
Cc1ccc2cc(C(c3nnnn3CC3CCCO3)N3CCc4ccccc4C3)c(=O)[nH]c2c1 (stereo not given) was read as Pf growth 96h 151%, CHX counter -4, NS1 function inh 7%, SARS PLpro yeast -7%, Pf growth 48h inconclusive and Shiga inhibitor -5.
Screening O=C(N/N=C(/c1ccccc1)c1ccncc1)c1ccc2c(c1)OCO2 returned Pf growth 96h -43%, CHX counter -4, NS1 function inh -2%, SARS PLpro yeast 10%, Pf growth 48h -1% and Shiga inhibitor -5.
Screening COc1ccc(C2CC(O)(c3ccccc3)Oc3c(C)ccc(C)c32)cc1 (stereo not given) returned Pf growth 96h inconclusive, CHX counter -2, NS1 function inh -94%, SARS PLpro yeast -6%, Pf growth 48h 9.3µM* and Shiga inhibitor -3.
`CCN(CC)c1ccc(S(=O)(=O)N2CCOCC2)cc1NC(=O)CN1CCN(Cc2ccccc2)CC1` gave Pf growth 96h 10µM*, CHX counter -4, NS1 function inh -3%, SARS PLpro yeast 0%, Pf growth 48h inconclusive and Shiga inhibitor -9.
For Cc1ccsc1/C=N/n1c(COc2ccccc2)n[nH]c1=S the results were Pf growth 96h 0%, CHX counter -3, NS1 function inh 9%, SARS PLpro yeast 14%, Pf growth 48h 9% and Shiga inhibitor -4.

Bioassay records (PubChem BioAssay)
